Avidin fluor = compound fluoresces at 488/530 nm on avidin beads; compound fluorescence 488/530 nm, flow cytometry; active compounds read high; fluorescence (KMESF) at 10 µM; 220,000 tested, 0.38% active; in the data active means fluorescence above about 47
RGS7-Gao = human RGS7-Galphao interaction regulation; 220,000 tested, 0.35% active; P09471; Multiplexed bead flow cytometry, RGS7-Galphao binding; actives lie on both sides; AID 1439; binding response (% of control), % at 10 µM; in the data active means binding response below about 49% or above about 150%; inconclusive means no clear call, values can overlap the other calls; inactive means in between;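 further: fluorescent Galphao held in activated GDP-AlF4 state binding bead-coupled RGS7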
RGS16-Gao = RGS16-Galphao interaction regulator (human). AID 1441. bead-based flow cytometry RGS16-Galphao binding, fluorescence; actives lie on both sides. O15492+P09471. binding response (% of control), % at 10 µM. 220,000 tested, 0.38% active; call rule not given here;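 further: Galphao activated by GDP with aluminum fluoride before binding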
Target sequence (O15492 whole entry, looked up): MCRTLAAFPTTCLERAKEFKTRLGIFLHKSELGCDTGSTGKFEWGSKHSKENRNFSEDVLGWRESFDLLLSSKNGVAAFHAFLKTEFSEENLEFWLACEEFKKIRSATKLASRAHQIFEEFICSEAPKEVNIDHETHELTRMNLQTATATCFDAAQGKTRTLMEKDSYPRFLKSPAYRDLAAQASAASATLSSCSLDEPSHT
Target sequence (P09471 whole entry, looked up): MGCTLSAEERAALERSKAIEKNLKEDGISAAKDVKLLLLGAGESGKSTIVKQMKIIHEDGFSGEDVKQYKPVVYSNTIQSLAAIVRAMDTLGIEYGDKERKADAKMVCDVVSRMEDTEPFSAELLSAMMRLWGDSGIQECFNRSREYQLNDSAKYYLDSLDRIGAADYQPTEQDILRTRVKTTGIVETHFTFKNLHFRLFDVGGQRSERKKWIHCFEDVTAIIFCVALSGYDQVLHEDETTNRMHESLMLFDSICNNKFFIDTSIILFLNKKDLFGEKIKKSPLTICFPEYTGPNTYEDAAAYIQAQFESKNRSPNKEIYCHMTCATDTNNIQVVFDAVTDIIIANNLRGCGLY
RGS4-Gao reg = human RGS4-Galphao interaction regulation; P09471; binding response (% of control), % at 10 µM; Multiplexed bead flow cytometry, RGS4-Galphao binding; actives lie on both sides; 220,000 tested, 0.33% active; in the data active means binding response below about 49% or above about 150%; inactive means in between;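 further: fluorescent Galphao activated with aluminum fluoride binding bead-coupled RGS4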
RGS8-Gao = regulators of human RGS8-Galphao interaction | P09471 | AID 1423 | response (percent of control binding), % at 10 µM | 220,000 tested, 0.34% active | multiplexed bead flow cytometry, RGS8-Galphao binding; actives lie on both sides; in the data active means response below about 60% or above about 140%; inactive means in between;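 further: Galphao activated as the GDP aluminium fluoride complex binding bead-coupled RGS8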
GSH fluor = GSH bead compound fluorescence profile | AID 1776 | 190,000 tested, 0.25% active | fluorescence (KMESF) at 10 µM | GSH beads flow cytometry, compound fluorescence 488/530 nm; active compounds read high; in the data active means fluorescence above about 89;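 further: glutathione beads carrying GST-tagged Bcl family fusion proteins plus one bare bead set; values are compound well signal with DMSO vehicle wells as background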
Active calls of the source: *; ? = inconclusive; . = no result given; [ ] = another dose, or the depositor's remark. Sampled rows, rich in hits. Any-hit rate of the full collection: about 1.2%.

SMILES	Avidin fluor	RGS7-Gao	RGS16-Gao	RGS4-Gao reg	RGS8-Gao	GSH fluor
COc1ccc(CCN2C(=O)c3ccccc3C2(O)c2ncc[nH]2)cc1OC (stereo unspecified)	4	95	101	95	98	146*
CN(CC(=O)Nc1ccc(S(=O)(=O)N2CCCC2)cc1)CC(=O)Nc1cccc(F)c1	19	97	105	101	100	10
O=C(Nc1ccc(Nc2ccncc2)cc1)c1ccc(Nc2ccnc3ccc([N+](=O)[O-])cc23)cc1[N+](=O)[O-]	6	?	103	105	105	.
O=S(=O)(Cc1ccc(Cl)cc1)Nc1ccc2c(c1)OCO2	48*	104	101	103	99	15
Cc1cc2cc(CNC(=O)Nc3ccccc3)ccc2[nH]1	23	104	110	102	104	10
Cc1ccc(-c2cc(C(=O)N3CCCc4ccccc43)c3ccccc3n2)cc1	11	101	101	101	101	17
CC(NC(=O)c1cncc(Br)c1)c1ccc(S(N)(=O)=O)cc1 (stereo unspecified)	8	99	102	105	104	71
O=C(CSc1nnc(CNc2ccc(F)cc2)o1)c1ccccc1	11	97	101	101	105	14
CC1(C)Cc2c(sc3c2c(=N)n(Cc2ccco2)c(=O)n3Cc2ccc(F)cc2)CO1	22	97	94	98	98	24
FC(F)(F)c1cccc(-c2nc3nc(Cl)c(Cl)nc3[nH]2)c1	9	?	100	101	102	.
COc1ccc(CCNC(=O)CC2COc3ccccc3O2)cc1OC (stereo unspecified)	48*	107	102	101	100	26
CC(C)C(OC(=O)c1cc2sccc2n1C)C(=O)NCC1CCCO1 (stereo unspecified)	7	115	155	114	118	254*
Nc1ccc2nc(-c3ccc(N)c(Cl)c3)[nH]c2c1	7	101	102	101	102	12
CCOc1ccc(C(CCc2ccccc2)NC(=O)c2ccccc2OC)cc1OCC (stereo unspecified)	51*	111	108	106	103	21
O=C(Nc1ccc2ccccc2c1)c1onc2c1CCCC2	57*	126	111	119	100	9
COC(=O)c1ccc(/C=N/OCC(=O)NCc2ccc(F)cc2)cc1	54*	?	110	112	100	16
CC(C)c1ccccc1OCCCCCNCCO	48*	109	105	105	100	23
O=C(NC1CCCCC1)C(c1ccco1)N(C(=O)c1csnn1)C1CCCC1 (stereo unspecified)	3	29*	26	36*	28*	30
C/C(O)=c1/ccc2cccc3nc(C)nc1c23	48*	104	99	99	96	17
COc1cccc(-n2c(SCC#N)nnc2-c2cnccn2)c1	6	112	95	112	101	247*
Cc1nc2cc(C(=O)OCC(=O)Nc3cccc(Cl)c3)ccc2n1-c1ccccc1	11	100	99	100	100	11
CCN(CC)S(=O)(=O)c1ccc(NC2CCCc3ccccc32)nc1 (stereo unspecified)	35	100	101	101	102	25
Cc1cc(C(=O)N2CCN(C(c3ccccc3)c3ccccc3)CC2)no1	52*	117	133	120	104	50
O=C(NN1C(=O)/C(=C\c2cccnc2)SC1=S)c1ccco1	15	112	112	109	108	15
CCCSc1nc2c(cnn2-c2ccccc2)c(=O)n1N	7	?	99	98	97	.
SMILES	Avidin fluor	RGS7-Gao	RGS16-Gao	RGS4-Gao reg	RGS8-Gao	GSH fluor
C=CCN(c1ccccc1OC)S(=O)(=O)c1cccc(C(=O)OCC(=O)c2c[nH]c3ccccc23)c1	11	99	100	100	101	9
CC(C)=CC(=O)OCC(=O)Nc1ccccc1Cl	7	101	99	98	98	266*
Cn1c(=O)c2c(nc(NCCCO)n2CCc2ccccc2)n(C)c1=O	50*	105	105	102	104	20
CS(=O)(=O)N1CCN(c2ccccc2F)CC1	8	93	83	98	97	32
O=C(c1cc([N+](=O)[O-])ccc1N1CCOCC1)N1CCOCC1	1	98	70	96	89	9
CC1CCN(S(=O)(=O)c2ccc3c(c2)oc(=O)n3CC(=O)N2c3ccccc3CC2C)CC1 (stereo unspecified)	56*	91	144	93	107	21
COc1ccc(CCc2cc(OC)cc(=O)o2)cc1	10	?	95	100	100	.
Cc1ccc(S(=O)(=O)N(C)Cc2nc(-c3ccncc3)no2)cc1	50*	105	102	102	101	17
Cc1nc(N)c(CC(Br)CBr)c(Cl)n1 (stereo unspecified)	9	?	93	95	102	.
O=c1oc(-c2ccc([N+](=O)[O-])cc2)nc2ccc(O)cc12	17	?	100	100	100	12
CCN(CC)c1ccc(/C=C(\C#N)C(=O)c2ccc(Br)cc2)cc1	23	115	126	122	103	151*
CCc1nc2c(oc3ccccc32)c(=O)[nH]1	36	100	100	99	102	12
O=C(/C=C/c1cc([N+](=O)[O-])ccc1OC(F)F)NCc1ccc(F)cc1	7	97	105	100	101	265*
CCOC(=O)C1CCCN(C(=O)COC(=O)C2=COCCO2)C1 (stereo unspecified)	71*	119	103	104	99	12
Cc1ccc(S(=O)(=O)NCCc2nnc3ccc(SCC(=O)Nc4nc(C)cs4)nn23)cc1	4	99	102	102	101	8
Cc1nc2ccc(NC(=O)Cc3ccccc3F)cc2s1	53*	?	102	115	103	17
CC(C)Nc1c(N)c(=O)oc2ccccc12	7	104	97	99	100	253*
CCn1ncc(C2=NOC(C(=O)Nc3cccc(O)c3)C2)c1C (stereo unspecified)	10	95	97	101	100	12
CCOc1c(O)ccc(C2NC(=O)NC(C)=C2C(=O)OC)c1[N+](=O)[O-] (stereo unspecified)	20	104	99	100	100	11
O=C(NC1CC1)C1=C[C@@H](c2ccc3c(c2)OCO3)C[C@@H](OCc2ccc(CO)cc2)O1	6	99	100	99	102	17
N#Cc1ccccc1S(=O)(=O)N1CCN(CC(O)c2ccccc2)CC1 (stereo unspecified)	21	98	100	97	100	9
COc1ccccc1NC(=O)N1CCCC1C(=O)NC12CC3CC(CC(C3)C1)C2 (stereo unspecified)	8	105	104	101	101	280*
O=C(NCc1cccs1)C1CCCN1C(=O)Nc1ccc(F)cc1 (stereo unspecified)	8	?	106	104	104	.

Bioassay records from PubChem BioAssay.
